The values that follow come from paper PMC11006913.

Holding throughout (assay): PBM; 200 nM protein, PBS
What all share (conditions): dsDNA, one strand shown

The target in assay [1] is CRX (Homo sapiens, UniProt O43186 26-111).
The target in assay [2] is ALX4 (Homo sapiens, UniProt Q9H161 200-286).
Assay [3] deals with PRRX1 (Homo sapiens, UniProt P54821 80-166, F113S).
Assay [4] concerns the target ALX4 (Homo sapiens, UniProt Q9H161 200-286, Q225E).
The target of assay [5] is CRX (Homo sapiens, UniProt O43186 26-111, E42D).
Sequence of CRX (Homo sapiens, UniProt O43186 26-111, E42D) (O43186 26-111 E42D): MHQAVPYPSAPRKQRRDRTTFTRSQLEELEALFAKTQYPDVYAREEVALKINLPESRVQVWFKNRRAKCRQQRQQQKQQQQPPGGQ
Assay [6] concerns the target CRX (Homo sapiens, UniProt O43186 26-111, R41L).
Assay [7] has as its target PRRX1 (Homo sapiens, UniProt P54821 80-166).
Assay [8] has as its target HOXC10 (Homo sapiens, UniProt Q9NYD6 254-340).
In assay [9] the target is HOXC10 (Homo sapiens, UniProt Q9NYD6 254-340, K271E).
Sequence of HOXC10 (Homo sapiens, UniProt Q9NYD6 254-340, K271E) (Q9NYD6 254-340 K271E): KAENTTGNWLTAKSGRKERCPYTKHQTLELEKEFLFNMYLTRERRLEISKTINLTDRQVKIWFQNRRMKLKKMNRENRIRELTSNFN
The target in assay [10] is HOXA2 (Homo sapiens, UniProt O43364 129-215, R185T).
Sequence of HOXA2 (Homo sapiens, UniProt O43364 129-215, R185T) (O43364 129-215 R185T): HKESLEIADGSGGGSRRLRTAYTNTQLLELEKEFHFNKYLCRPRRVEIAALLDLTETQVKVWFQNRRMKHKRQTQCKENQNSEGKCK
A further assay has as its target PITX2 (Homo sapiens, UniProt Q99697 72-157).
The target in assay [11] is HOXA2 (Homo sapiens, UniProt O43364 129-215, Y150S).
Sequence of HOXA2 (Homo sapiens, UniProt O43364 129-215, Y150S) (O43364 129-215 Y150S): as the sequence (O43364 129-215 R185T) above, with Y22S, T57R counted along it
Assay [12] addresses HOXA2 (Homo sapiens, UniProt O43364 129-215).
Assay [13] has as its target MSX2 (Homo sapiens, UniProt P35548 130-214, R199I).
The target in assay [14] is MSX2 (Homo sapiens, UniProt P35548 130-214).
Sequence of MSX2 (Homo sapiens, UniProt P35548 130-214) (P35548 130-214): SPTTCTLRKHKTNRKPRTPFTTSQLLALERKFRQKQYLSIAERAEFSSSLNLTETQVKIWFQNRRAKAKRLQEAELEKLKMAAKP
Assay [15] has as its target PROP1 (Homo sapiens, UniProt O75360 56-141).
The target of assay [16] is PROP1 (Homo sapiens, UniProt O75360 56-141, R99H).
Sequence of PROP1 (Homo sapiens, UniProt O75360 56-141, R99H) (O75360 56-141 R99H): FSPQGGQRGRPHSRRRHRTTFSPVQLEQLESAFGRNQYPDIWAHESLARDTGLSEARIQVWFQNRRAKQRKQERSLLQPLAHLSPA
Assay [17] concerns the target VAX1 (Homo sapiens, UniProt Q5SQQ9 86-172).
For assay [18], the target named is PROP1 (Homo sapiens, UniProt O75360 56-141, F88S).
Sequence of PROP1 (Homo sapiens, UniProt O75360 56-141, F88S) (O75360 56-141 F88S): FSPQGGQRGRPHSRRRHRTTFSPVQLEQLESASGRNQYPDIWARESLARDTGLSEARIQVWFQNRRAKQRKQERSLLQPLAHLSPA
Assay [19] addresses MSX2 (Homo sapiens, UniProt P35548 130-214, F161Y).
Assay [20] concerns the target VAX1 (Homo sapiens, UniProt Q5SQQ9 86-172, T142I).
Assay [21] has as its target VAX1 (Homo sapiens, UniProt Q5SQQ9 86-172, K157R).
In assay [22] the target is ALX1 (Homo sapiens, UniProt Q15699 118-204, L144V).
Sequence of ALX1 (Homo sapiens, UniProt Q15699 118-204, L144V) (Q15699 118-204 L144V): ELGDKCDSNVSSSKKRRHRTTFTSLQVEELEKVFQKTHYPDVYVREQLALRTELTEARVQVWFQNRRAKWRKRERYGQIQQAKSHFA
Assay [23] concerns the target HOXA2 (Homo sapiens, UniProt O43364 129-215, R185K).
In assay [24] the target is ALX1 (Homo sapiens, UniProt Q15699 118-204, L144R).
Sequence of ALX1 (Homo sapiens, UniProt Q15699 118-204, L144R) (Q15699 118-204 L144R): as the sequence (Q15699 118-204 L144V) above, with V27R counted along it
Assay [25] concerns the target ALX1 (Homo sapiens, UniProt Q15699 118-204).
Assay [26] concerns the target HOXA7 (Homo sapiens, UniProt P31268 116-202).
Assay [27] addresses HOXA7 (Homo sapiens, UniProt P31268 116-202, W177C).
In another assay the target is T1, SIX6 (Homo sapiens, UniProt O95475 114-200, T165P).
T1 sequence: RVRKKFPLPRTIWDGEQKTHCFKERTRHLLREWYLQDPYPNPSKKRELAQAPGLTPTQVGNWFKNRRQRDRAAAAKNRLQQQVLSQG

Sequence of CRX (Homo sapiens, UniProt O43186 26-111) (O43186 26-111): as the sequence (O43186 26-111 E42D) above, with D17E counted along it
Sequence of CRX (Homo sapiens, UniProt O43186 26-111, R41L) (O43186 26-111 R41L): as the sequence (O43186 26-111 E42D) above, with R16L, D17E counted along it
Sequence of HOXA2 (Homo sapiens, UniProt O43364 129-215) (O43364 129-215): as the sequence (O43364 129-215 R185T) above, with T57R counted along it
Sequence of ALX4 (Homo sapiens, UniProt Q9H161 200-286, Q225E) (Q9H161 200-286 Q225E): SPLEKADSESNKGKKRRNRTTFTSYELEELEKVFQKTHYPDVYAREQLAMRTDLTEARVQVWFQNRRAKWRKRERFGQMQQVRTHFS
Sequence of ALX4 (Homo sapiens, UniProt Q9H161 200-286) (Q9H161 200-286): as the sequence (Q9H161 200-286 Q225E) above, with E26Q counted along it
Sequence of PRRX1 (Homo sapiens, UniProt P54821 80-166) (P54821 80-166): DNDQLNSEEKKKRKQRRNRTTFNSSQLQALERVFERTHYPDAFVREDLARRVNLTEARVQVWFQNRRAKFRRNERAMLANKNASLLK
Sequence of HOXC10 (Homo sapiens, UniProt Q9NYD6 254-340) (Q9NYD6 254-340): as the sequence (Q9NYD6 254-340 K271E) above, with E18K counted along it
Sequence of PRRX1 (Homo sapiens, UniProt P54821 80-166, F113S) (P54821 80-166 F113S): as the sequence (P54821 80-166) above, with F34S counted along it
Sequence of PROP1 (Homo sapiens, UniProt O75360 56-141) (O75360 56-141): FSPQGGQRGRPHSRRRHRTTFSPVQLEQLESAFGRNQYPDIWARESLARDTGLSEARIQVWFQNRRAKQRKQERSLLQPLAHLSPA
Sequence of HOXA2 (Homo sapiens, UniProt O43364 129-215, R185K) (O43364 129-215 R185K): as the sequence (O43364 129-215 R185T) above, with T57K counted along it
Sequence of ALX1 (Homo sapiens, UniProt Q15699 118-204) (Q15699 118-204): as the sequence (Q15699 118-204 L144V) above, with V27L counted along it
Sequence of MSX2 (Homo sapiens, UniProt P35548 130-214, R199I) (P35548 130-214 R199I): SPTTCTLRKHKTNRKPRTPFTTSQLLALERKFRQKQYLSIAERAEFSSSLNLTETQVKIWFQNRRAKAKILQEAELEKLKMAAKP
Sequence of VAX1 (Homo sapiens, UniProt Q5SQQ9 86-172, T142I) (Q5SQQ9 86-172 T142I): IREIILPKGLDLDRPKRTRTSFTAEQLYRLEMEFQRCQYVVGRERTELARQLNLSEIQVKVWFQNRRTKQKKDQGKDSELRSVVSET
Sequence of HOXA7 (Homo sapiens, UniProt P31268 116-202) (P31268 116-202): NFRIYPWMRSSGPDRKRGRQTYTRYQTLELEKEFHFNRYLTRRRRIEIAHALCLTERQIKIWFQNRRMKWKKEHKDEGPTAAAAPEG
Sequence of MSX2 (Homo sapiens, UniProt P35548 130-214, F161Y) (P35548 130-214 F161Y): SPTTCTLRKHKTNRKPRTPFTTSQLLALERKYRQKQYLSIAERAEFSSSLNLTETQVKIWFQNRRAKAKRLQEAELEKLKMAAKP
Sequence of HOXA7 (Homo sapiens, UniProt P31268 116-202, W177C) (P31268 116-202 W177C): as the sequence (P31268 116-202) above, with W62C counted along it
Sequence of VAX1 (Homo sapiens, UniProt Q5SQQ9 86-172, K157R) (Q5SQQ9 86-172 K157R): as the sequence (Q5SQQ9 86-172 T142I) above, with I57T, K72R counted along it
Sequence of VAX1 (Homo sapiens, UniProt Q5SQQ9 86-172) (Q5SQQ9 86-172): as the sequence (Q5SQQ9 86-172 T142I) above, with I57T counted along it

Consider CCTCCCAC, for which the binding signal with CRX [1] was 8.12 upbm affinity estimate (log intensity, higher = more binding, comparable within an allelic series); in the assay with ALX4 [2], 7.99 upbm affinity estimate (log intensity, higher = more binding, comparable within an allelic series); with PRRX1 [3], 9.27 upbm affinity estimate (log intensity, higher = more binding, comparable within an allelic series); in the assay with ALX4 [4], 8.07 upbm affinity estimate (log intensity, higher = more binding, comparable within an allelic series); with CRX [5] it was 8.07 upbm affinity estimate (log intensity, higher = more binding, comparable within an allelic series); with CRX [6] it was 8.16 upbm affinity estimate (log intensity, higher = more binding, comparable within an allelic series). Also, in the assay with PRRX1 [7], the binding signal is 9.17 upbm affinity estimate (log intensity, higher = more binding, comparable within an allelic series).

Take ATCAGTTA: the binding signal with CRX [1] was 9.84 upbm affinity estimate (log intensity, higher = more binding, comparable within an allelic series); with CRX [5], 9.71 upbm affinity estimate (log intensity, higher = more binding, comparable within an allelic series).

Take AGCTCAGG: the binding signal with CRX [1] was 9.99 upbm affinity estimate (log intensity, higher = more binding, comparable within an allelic series); in the assay with CRX [5], 9.91 upbm affinity estimate (log intensity, higher = more binding, comparable within an allelic series).

Take ACTGCGTG: the binding signal is 8.27 upbm affinity estimate (log intensity, higher = more binding, comparable within an allelic series) with CRX [1]; 9.32 upbm affinity estimate (log intensity, higher = more binding, comparable within an allelic series) with PRRX1 [3]; 8.35 upbm affinity estimate (log intensity, higher = more binding, comparable within an allelic series) with CRX [5]; 8.29 upbm affinity estimate (log intensity, higher = more binding, comparable within an allelic series) in the assay with CRX [6]; 9.57 upbm affinity estimate (log intensity, higher = more binding, comparable within an allelic series) in the assay with PRRX1 [7].

As for CGGCGTCC, the binding signal in the assay with CRX [1] is 7.94 upbm affinity estimate (log intensity, higher = more binding, comparable within an allelic series); in the assay with HOXC10 [8] it was 10 upbm affinity estimate (log intensity, higher = more binding, comparable within an allelic series); with CRX [5] it was 8 upbm affinity estimate (log intensity, higher = more binding, comparable within an allelic series); with HOXC10 [9], 10.1 upbm affinity estimate (log intensity, higher = more binding, comparable within an allelic series); in the assay with CRX [6], 8.06 upbm affinity estimate (log intensity, higher = more binding, comparable within an allelic series).

In the case of CATCATAA, the binding signal was 10.1 upbm affinity estimate (log intensity, higher = more binding, comparable within an allelic series) with CRX [1]; 11.7 upbm affinity estimate (log intensity, higher = more binding, comparable within an allelic series) in the assay with HOXC10 [8]; 10 upbm affinity estimate (log intensity, higher = more binding, comparable within an allelic series) with CRX [5]; 11.3 upbm affinity estimate (log intensity, higher = more binding, comparable within an allelic series) with HOXC10 [9]; 9.57 upbm affinity estimate (log intensity, higher = more binding, comparable within an allelic series) with CRX [6].

As to AGGATTAG, the binding signal with CRX [1] was 13.5 upbm affinity estimate (log intensity, higher = more binding, comparable within an allelic series); with HOXA2 [10], 9.36 upbm affinity estimate (log intensity, higher = more binding, comparable within an allelic series); with CRX [5] it was 13.5 upbm affinity estimate (log intensity, higher = more binding, comparable within an allelic series); with PITX2, 13.2 upbm affinity estimate (log intensity, higher = more binding, comparable within an allelic series); with HOXA2 [11], 10.7 upbm affinity estimate (log intensity, higher = more binding, comparable within an allelic series); with CRX [6], 13.3 upbm affinity estimate (log intensity, higher = more binding, comparable within an allelic series). In addition, the binding signal in the assay with HOXA2 [12] is 9.15 upbm affinity estimate (log intensity, higher = more binding, comparable within an allelic series).

GTGCCACA: the binding signal is 8.41 upbm affinity estimate (log intensity, higher = more binding, comparable within an allelic series) with CRX [1]; 8.34 upbm affinity estimate (log intensity, higher = more binding, comparable within an allelic series) with CRX [5]; 9.58 upbm affinity estimate (log intensity, higher = more binding, comparable within an allelic series) with MSX2 [13]; 9.65 upbm affinity estimate (log intensity, higher = more binding, comparable within an allelic series) with MSX2 [14]; 6.66 upbm affinity estimate (log intensity, higher = more binding, comparable within an allelic series) with PROP1 [15]; 6.7 upbm affinity estimate (log intensity, higher = more binding, comparable within an allelic series) with PROP1 [16]. Besides, the binding signal with VAX1 [17] is 7.16 upbm affinity estimate (log intensity, higher = more binding, comparable within an allelic series); with PROP1 [18], 6.8 upbm affinity estimate (log intensity, higher = more binding, comparable within an allelic series); with MSX2 [19], 9.56 upbm affinity estimate (log intensity, higher = more binding, comparable within an allelic series); with VAX1 [20], 7.19 upbm affinity estimate (log intensity, higher = more binding, comparable within an allelic series); in the assay with CRX [6], 8.33 upbm affinity estimate (log intensity, higher = more binding, comparable within an allelic series); with VAX1 [21], 7.08 upbm affinity estimate (log intensity, higher = more binding, comparable within an allelic series).

For the sequence ACCGGGCG, the binding signal is 7.62 upbm affinity estimate (log intensity, higher = more binding, comparable within an allelic series) with CRX [1]; 7.78 upbm affinity estimate (log intensity, higher = more binding, comparable within an allelic series) in the assay with ALX4 [2]; 7.99 upbm affinity estimate (log intensity, higher = more binding, comparable within an allelic series) with ALX4 [4]; 6.76 upbm affinity estimate (log intensity, higher = more binding, comparable within an allelic series) in the assay with HOXA2 [10]; 7.73 upbm affinity estimate (log intensity, higher = more binding, comparable within an allelic series) with CRX [5]; 6.09 upbm affinity estimate (log intensity, higher = more binding, comparable within an allelic series) with ALX1 [22]. For the same sequence, the binding signal is 10.3 upbm affinity estimate (log intensity, higher = more binding, comparable within an allelic series) in the assay with HOXA2 [23]; 6.25 upbm affinity estimate (log intensity, higher = more binding, comparable within an allelic series) with ALX1 [24]; 10.3 upbm affinity estimate (log intensity, higher = more binding, comparable within an allelic series) with HOXA2 [11]; 7.79 upbm affinity estimate (log intensity, higher = more binding, comparable within an allelic series) with CRX [6]; 6.19 upbm affinity estimate (log intensity, higher = more binding, comparable within an allelic series) with ALX1 [25]; 7.26 upbm affinity estimate (log intensity, higher = more binding, comparable within an allelic series) with HOXA2 [12].

For AGCGTCCG, the binding signal was 8.29 upbm affinity estimate (log intensity, higher = more binding, comparable within an allelic series) with CRX [1]; 8.2 upbm affinity estimate (log intensity, higher = more binding, comparable within an allelic series) with HOXA7 [26]; 8.33 upbm affinity estimate (log intensity, higher = more binding, comparable within an allelic series) with CRX [5]; 8.37 upbm affinity estimate (log intensity, higher = more binding, comparable within an allelic series) with HOXA7 [27]; 8.29 upbm affinity estimate (log intensity, higher = more binding, comparable within an allelic series) with CRX [6].

As for GCGGATCA, the binding signal is 11.3 upbm affinity estimate (log intensity, higher = more binding, comparable within an allelic series) with CRX [1]; 9.3 upbm affinity estimate (log intensity, higher = more binding, comparable within an allelic series) with SIX6; 11.2 upbm affinity estimate (log intensity, higher = more binding, comparable within an allelic series) with CRX [5]; 10.8 upbm affinity estimate (log intensity, higher = more binding, comparable within an allelic series) with CRX [6].

For the sequence CTAACTCC, the binding signal with CRX [1] was 9.81 upbm affinity estimate (log intensity, higher = more binding, comparable within an allelic series); with CRX [5] it was 9.62 upbm affinity estimate (log intensity, higher = more binding, comparable within an allelic series).
